Test results from the supplement of paper PMC10981050.
Where “and” joins values, the source holds several entries; their conditions need not be identical. Equal values may be shown once. Where a name gives a salt, the structure may show the parent alone.

Assays:
Assay in all cases: cell viability relative to vehicle control; higher = less cytotoxic
Conditions in all cases: 10 µM
K562 = tested on: K562
Outline: (§1)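 CRISPR-edited mutant clones and isogenic wild-type clones from four leukaemia lines were screened against Selleck bioactive, kinase and epigenetic probe libraries, with identity-inconsistent compounds excluded. Each compound was acoustically dispensed at a single 10 µM dose into 384-well plates holding 2000 cells in 50 µL medium per well. After 48 h the supernatant was removed and CellTiter-Glo luminescence was read. Viability was expressed as percent of the on-plate vehicle control and analysed in Genedata Screener.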

MARIMO = tested on: MARIMO
Outline: as §1

MOLM14 = tested on: MOLM14
Outline: as §1

OCI-AML2 = tested on: OCI-AML2
Outline: as §1

SMILES	cell viability (K562; SRSF2 genotype: SRSF2 P95H/wt)	cell viability (K562; SRSF2 genotype: SRSF2 wt/wt)	cell viability (MARIMO; SRSF2 genotype: SRSF2 P95H/wt)	cell viability (MARIMO; SRSF2 genotype: SRSF2 wt/wt)	cell viability (MOLM14; SRSF2 genotype: SRSF2 P95H/wt)	cell viability (MOLM14; SRSF2 genotype: SRSF2 wt/wt)	cell viability (OCI-AML2; SRSF2 genotype: P95H/wt)	cell viability (OCI-AML2; SRSF2 genotype: wt/wt)
O=C(NC(Cc1cc(=O)[nH]c2ccccc12)C(=O)O)c1ccc(Cl)cc1 (stereo unspecified) [Rebamipide]	99.4% and 101%	96.4%	96.9%	100%	104%	101%	94.8%	102%
COc1ccc(CCC(=O)c2c(O)cc(O[C@@H]3O[C@H](CO)[C@@H](O)[C@H](O)[C@H]3O[C@@H]3O[C@@H](C)[C@H](O)[C@@H](O)[C@H]3O)cc2O)cc1O [Neohesperidin dihydrochalcone (Nhdc)]	107% and 83.6%	84.9%	82.7%	90.5%	82.3%	86.8%	89.6%	84.9%
COc1cc2c(N3CCN(C(=O)Nc4ccc(OC(C)C)cc4)CC3)ncnc2cc1OCCCN1CCCCC1 [Tandutinib (MLN518)]	86.7% and 96.2%	83.2%	83.7%	100%	17.1%	14.4%	34.3%	43.5%
OC[C@H]1O[C@H](OCC2O[C@@H](O)[C@H](O)[C@@H](O)[C@@H]2O)[C@H](O)[C@@H](O)[C@H]1O (stereo partly specified) [Melibiose]	108% and 104%	106%	105%	110%	101%	108%	98.5%	103%
Cn1cnc2c(F)c(Nc3ccc(Br)cc3Cl)c(C(=O)NOCCO)cc21 [AZD6244 (Selumetinib)]	79% and 92.2%	75.3%	37.5%	36.3%	44.6%	31.3%	39.6%	43.6%
Cc1cc(Nc2ncc3c(n2)N(C)C(=O)N(c2cc(NC(=O)c4cccc(C(F)(F)F)c4)ccc2C)C3)n(C)n1 [Pluripotin (SC1)]	35.1% and 35.2%	30.4%	22.1%	21.8%	7.16%	7.23%	12.7%	20.3%
OC[C@@H](O)[C@@H](O)[C@H](O)[C@@H](O)CO [Sorbitol (Glucitol)]	101% and 105%	102%	103%	102%	97.3%	104%	101%	100%
O=C1NC(=O)/C(=C/c2ccc3nccc(-c4ccncc4)c3c2)S1	62.8% and 84%	69.7%	54.6%	50.5%	40.1%	42%	25.4%	28.8%
CN1CCC(=C2c3ccccc3CCc3sccc32)CC1 [Pizotifen malate]	89.7% and 97%	95.2%	76.9%	83.8%	76.5%	90.1%	81.4%	83%
NC1(C(=O)N[C@@H](CCO)c2ccc(Cl)cc2)CCN(c2ncnc3[nH]ccc23)CC1	82.6% and 83.6%	79%	66.6%	67.1%	28.5%	33.3%	59.8%	55.8%
CCC(C)CC(C)CCCCCCCCC(=O)NC1CC(O)C(O)NC(=O)C2C(O)CCN2C(=O)C(C(O)CC(N)=O)NC(=O)C(C(O)C(O)c2ccc(O)cc2)NC(=O)C2CC(O)CN2C(=O)C(C(C)O)NC1=O (stereo unspecified) [Pneumocandin B0]	96.7% and 91.6%	90%	97%	95.1%	93.5%	98.7%	95.7%	91.8%
N=C(N)Nc1ccc(C(=O)Oc2ccc3cc(C(=N)N)ccc3c2)cc1 [Nafamostat mesylate]	90.4% and 98.9%	89.4%	77.2%	76%	94.2%	89.4%	83.2%	85.1%
COC(=O)C1=COC(OC2OC(CO)C(O)C(O)C2O)C2C(C)CC(=O)C12O (stereo unspecified) [Hastatoside]	108% and 101%	107%	104%	99.3%	108%	104%	99.5%	102%
CNc1nc(Nc2cn(C(C)(C)C#N)nc2C)ncc1C(F)(F)F	101% and 102%	103%	101%	108%	98.8%	101%	102%	105%
N=C(N)NC(=N)N1CCOCC1 [Moroxydine HCl]	99.7% and 100%	91.8%	97.6%	101%	95.8%	99.5%	98.1%	93.8%
CC=Cc1cc(OC)c2c(c1)C(C)C(c1ccc(O)c(OC)c1)O2 (stereo unspecified) [Dehydrodiisoeugenol]	90.2% and 91.2%	90.4%	89.4%	95.5%	83.3%	97.8%	75.8%	78.8%
Fc1ccc([C@@H]2CCNC[C@H]2COc2ccc3c(c2)OCO3)cc1 [Paroxetine mesylate]	34.1% and 53.1%	49.5%	39%	35.6%	33.4%	38.1%	28.7%	39.2%
CCOc1nc2cccc(C(=O)O)c2n1Cc1ccc(-c2ccccc2-c2nnn[nH]2)cc1 [Candesartan (Atacand)]	91% and 88.3%	89.3%	91.7%	100%	94.7%	93.5%	83.1%	87.3%
C=C1C[C@@]23CC[C@H]4[C@@](C)(CCC[C@@]4(C)C(=O)O[C@@H]4O[C@H](CO)[C@@H](O)[C@H](O)[C@H]4O)[C@@H]2CC[C@]1(O[C@@H]1O[C@H](CO)[C@@H](O)[C@H](O)[C@H]1O)C3 [Rubusoside]	100% and 97.7%	101%	110%	104%	104%	103%	104%	114%

SMILES	cell viability (K562; SRSF2 genotype: SRSF2 P95H/wt)	cell viability (K562; SRSF2 genotype: SRSF2 wt/wt)	cell viability (MARIMO; SRSF2 genotype: SRSF2 P95H/wt)	cell viability (MARIMO; SRSF2 genotype: SRSF2 wt/wt)	cell viability (MOLM14; SRSF2 genotype: SRSF2 P95H/wt)	cell viability (MOLM14; SRSF2 genotype: SRSF2 wt/wt)	cell viability (OCI-AML2; SRSF2 genotype: P95H/wt)	cell viability (OCI-AML2; SRSF2 genotype: wt/wt)
CCOC(=O)C1=C(C)NC(C)=C(C(=O)OC)C1c1cccc([N+](=O)[O-])c1 (stereo unspecified) [Nitrendipine]	101% and 104%	100%	97.3%	99.9%	97.7%	103%	122%	111%
CC[C@H](C)n1cc(C)c2c(C(=O)NCc3c(C)cc(C)[nH]c3=O)cc(-c3ccc(N4CCNCC4)nc3)cc21	78.3% and 82.1%	78.2%	80.9%	94.6%	81.6%	81.7%	68%	75.4%
O=C1CN(/N=C/C=C/c2ccc([N+](=O)[O-])o2)C(=O)N1 [Furagin]	105% and 103%	104%	93.7%	107%	105%	108%	101%	108%
Cc1ccc(S(=O)(=O)n2c(N)nc3ccccc32)cc1	95.4% and 101%	97.9%	102%	104%	102%	104%	98.3%	97.2%
Cc1c(-c2ccc(O)cc2)n(Cc2ccc(OCCN3CCCCCC3)cc2)c2ccc(O)cc12 [Bazedoxifene HCl]	1.11% and 0.75%	0.96%	17.3%	27.5%	0.32%	0.46%	0.41%	0.44%
CC[C@H]1[C@@H](O)[C@@H]2[C@H](CC[C@]3(C)[C@@H]([C@H](C)CCC(=O)O)CC[C@@H]23)[C@@]2(C)CC[C@@H](O)C[C@@H]12 [Obeticholic Acid]	106% and 109%	102%	107%	105%	103%	105%	107%	110%
Oc1ccc(OCc2ccccc2)cc1 [Monobenzone (Benoquin)]	89.5% and 92.4%	83.9%	53.8%	73%	27.1%	11.3%	32.5%	47.3%
Nc1ccccc1NC(=O)c1cnccn1	91.8% and 96%	82.8%	76.7%	90.7%	75.5%	73.9%	81.3%	88.3%
CC(C(=O)O)c1cccc(Oc2ccccc2)c1 (stereo unspecified) [Fenoprofen calcium hydrate]	95.1% and 104%	99.4%	103%	101%	95.1%	102%	106%	103%
C[C@]12CC[C@@H]3c4ccc(O)cc4CC[C@H]3[C@@H]1CC[C@@H]2OC(=O)CCC1CCCC1 [Estradiol Cypionate]	91.5% and 90.9%	91.3%	86.9%	81.6%	75%	84.1%	55.4%	53.1%
CCNC(=O)CCC/C=C\C[C@@H]1[C@@H](/C=C/[C@@H](O)CCc2ccccc2)[C@H](O)C[C@@H]1O [Bimatoprost]	99.5% and 99.1%	96.8%	95.4%	98.3%	98.4%	98.3%	105%	98.8%
CCCCOc1ccc(CC(=O)NO)cc1 [Bufexamac]	95% and 94.9%	98.8%	91.6%	88.7%	85.7%	93.1%	98.1%	91.8%
Cc1nccn1CC1CCc2c(c3ccccc3n2C)C1=O (stereo unspecified) [Ondansetron Hydrochloride Dihydrate]	95.8% and 94.2%	91.5%	95.9%	108%	97.4%	97.4%	88.6%	99.1%
Nc1cc(C(Cl)=C(Cl)Cl)c(S(N)(=O)=O)cc1S(N)(=O)=O [Clorsulon]	92.3% and 94.2%	99.7%	103%	107%	104%	99.8%	99.9%	112%
CN(C)CCCCC(=O)Nc1ccc(NC(=S)NC(=O)c2ccc(C(C)(C)C)cc2)cc1 [Tenovin-6]	2.61% and 5.21%	12.4%	1.49%	1.85%	1.6%	0.76%	1.27%	5.3%
Clc1cccc(Cl)c1NC1=NCCN1 [Clonidine hydrochloride (Catapres)]	98.5% and 103%	105%	110%	113%	89.2%	103%	115%	101%
O=S(=O)(NCCNCC=Cc1ccc(Br)cc1)c1cccc2cnccc12	77.6% and 78%	75.8%	61.2%	69.1%	43.2%	50%	38.7%	43.2%
O=C(NC[C@H]1CN(c2ccc(N3CCOCC3=O)cc2)C(=O)O1)c1ccc(Cl)s1 [Rivaroxaban (Xarelto)]	87.3% and 85.4%	92.3%	92.5%	91.3%	96.8%	97.1%	90.8%	85.8%
